Measured values reported in PubChem BioAssay (Tox21).
Results filed as inconclusive are left out. The source made the active and inactive calls. Calls follow the shape of the dose curve; as a rule, active = well fitted activation curve with a large enough effect in the repeat runs; inconclusive = weak or mixed curves; inactive = flat fitted curve, though single readings scatter.

Test: A CellTox Green Cytotoxicity Assay to monitor cytotoxicity in HEK293 cells - 40 hour (AID 1224871); also: nearly all actives have a fitted effect of over 45% in size
Settings: CellTox Green fluorescence; series mostly up to 76.8 µM; cytotoxicity increase: at the top concentration
From the text: National Center for Advancing Translational Sciences [NCATS]
NIH Chemical Genomics Center [NCGC]
U.S. Environmental Protection Agency [EPA]
National Institutes of Environmental Health Sciences [NIEHS]
National Toxicology Program [NTP]
Cell-based models are critical for drug discovery. Determining the natural cytotoxic effects resulting from test compounds is an essential research activity. A CellTox Green Cytotoxicity Assay to monitor cytotoxicity in real time of continues cell culture during 40 hours of the compound treatment was used to screen Tox21 10K library compounds in Hek293 cells. CellTox Green Cytotoxicity Assay is a nonlytic, homogeneous, biofluorescent method to measure cytotoxicity in cell culture after experimental manipulation. The assay system uses a proprietary asymmetric cyanine dye that is excluded from viable cells but preferentially stains the dead cell's DNA. […] Viable cells produce no appreciable increases in fluorescence. Therefore, the fluorescence signal produced by the binding interaction with dead cell DNA is proportional to cytotoxicity.
The mixture of Hek293 cell suspension and reagents were dispensed at 600cells/6 ul/well in 1536-well tissue culture treated black solid bottom plates using a Multidrop dispenser. After the assay plates were incubated at a 37 C/5% CO2 incubator for 5 hours, 23 nL of compounds dissolved in DMSO, positive and negative controls was transferred to the assay plate by a pintool work station. The plates were incubated at 37 C for 40 hours. The fluorescence intensity were measured at 0h, 8h, 16h, 24h, 32h and 40h time points using ViewLux plate reader during compound treatment.
% is scaled to controls: 0 for no effect and ±100 for the full control effect; potency is read from the fitted curve at half-maximal effect.

Row | Structure (SMILES) | cytotoxicity increase | Potency
1 | Cc1ccc(N(CCO)CCO)cc1 | -0.357% (inactive) | 
2 | CC(C)c1ccc(C(=O)N=C(N)N)cc1S(C)(=O)=O | -11.4% [at 35.3 µM] (inactive) | 
3 | COc1ccc(N)c([N+](=O)[O-])c1 | -14.4% (inactive) | 
4 | C[C@@H]1C[C@H]2[C@@H]3CCC4=CC(=O)C=C[C@]4(C)[C@@]3(F)[C@@H](O)C[C@]2(C)[C@@]1(O)C(=O)COP(=O)(O)O | -8.67% (inactive) | 
5 | CCCC(=O)OC(=O)CCC | 1.67% (inactive) | 
6 | Cc1cccc(C)c1NC(=O)c1cc(S(N)(=O)=O)c(Cl)cc1O | -9.15% [at 35.3 µM] (inactive) | 
7 | CCC(=O)OCc1ccc(OC)cc1 | -12.6% (inactive) | 
8 | CN1CCCN(C(c2ccccc2)c2ccc(Cl)cc2)CC1 (stereo not given) |  | 26.8 µM (active)
9 | CCCCCCCC/C=C/C(=O)O | 6.82% [at 35.3 µM] (inactive) | 
10 | CCNc1nc(N)nc(Cl)n1 | -8.52% (inactive) | 
11 | CNc1c2c(nn1C)CCCC2 | -3.71% [at 35.3 µM] (inactive) | 
12 | O=C1CC[C@@H](C(=O)O)N1 | -4.53% [at 35.3 µM] (inactive) | 
13 | CSCC[C@H](NC(=O)[C@H](Cc1c[nH]c2ccccc12)NC(=O)CCNC(=O)OC(C)(C)C)C(=O)N[C@@H](CC(=O)O)C(=O)N[C@@H](Cc1ccccc1)C(N)=O | -0.47% [at 35.3 µM] (inactive) | 
14 | CNCc1ccc(NC(=O)c2c[nH]c3c2C(=O)CCC3)cc1 | -10.5% (inactive) | 
15 | COc1ccc(C2C(=O)c3ccccc3C2=O)cc1 | -4.86% [at 35.3 µM] (inactive) | 
16 | CC(C(=O)O)c1ccc(C(=O)c2cccs2)cc1 (stereo not given) | -0.555% [at 35.3 µM] (inactive) | 
17 | Cc1c(C2(c3cc(Br)c(O)c(Br)c3C)OS(=O)(=O)c3ccccc32)cc(Br)c(O)c1Br | -21% (inactive) | 
18 | C[C@H](CS)C(=O)N1CCC[C@H]1C(=O)O | 5.66% [at 35.3 µM] (inactive) | 
19 | CNC1CCCN(c2c(F)cc3c(=O)c(C(=O)O)cn(C4CC4)c3c2OC)C1 (stereo not given) | -12.3% [at 35.3 µM] (inactive) | 
20 | O=C1OC(=O)c2c(Br)c(Br)c(Br)c(Br)c21 | 18% (inactive) | 

Row | Structure (SMILES) | cytotoxicity increase | Potency
21 | CC(CCc1ccc(O)cc1)NCCc1ccc(O)c(O)c1 (stereo not given) | -10.6% [at 35.3 µM] (inactive) | 
22 | CC[C@H]1OC(=O)[C@H](C)[C@@H](O[C@H]2C[C@@](C)(OC)[C@@H](O)[C@H](C)O2)[C@H](C)[C@@H](O[C@@H]2O[C@H](C)C[C@H](N(C)C)[C@H]2O)[C@](C)(O)C[C@@H](C)C(=O)[C@H](C)[C@@H](O)[C@]1(C)O | -5.08% [at 35.3 µM] (inactive) | 
23 | CCCCOCCOC(=O)c1cccnc1 | -10.8% [at 35.3 µM] (inactive) | 
24 | CC1CCc2nccnc21 (stereo not given) | 0.111% (inactive) | 
25 | C=C(C)c1ccccc1 | -2.6% (inactive) | 
26 | O=c1[nH][nH]c(=O)c2cc([N+](=O)[O-])ccc12 | -20.5% (inactive) | 
27 | O=C(O)CCC(=O)OC[C@@H](NC(=O)C(Cl)Cl)[C@H](O)c1ccc([N+](=O)[O-])cc1 |  | 21.3 µM (active)
28 | N[C@@H](Cc1cc(I)c(O)c(I)c1)C(=O)O | 9.94% [at 35.3 µM] (inactive) | 
29 | CC(C)N(C)C | 28.6% (inactive) | 
30 | COc1cc(NS(=O)(=O)c2ccc(N)cc2)nc(C)n1 | -0.203% [at 35.3 µM] (inactive) | 
31 | O=S(=O)(O)CO | -9.8% (inactive) | 
32 | COc1cc(C(C)=O)ccc1OCCCN1CCC(c2noc3cc(F)ccc23)CC1 | 18.9% [at 35.3 µM] (inactive) | 
33 | CC1=C2[C@@H]([C@H](C)CC[C@H]2/C=C(\C)C(=O)O)[C@H](O)C1 | -1.57% (inactive) | 
34 | O=C(c1ccccc1)C1CCC1 |  | 24.5 µM (active)
35 | O=C(O)CCC(=O)c1ccc(-c2ccccc2)cc1 | -14.4% [at 35.3 µM] (inactive) | 
36 | CCOc1ncc(F)c(=O)[nH]1 | 6.48% [at 35.3 µM] (inactive) | 
37 | CCCCCCCCCCCCCOS(=O)(=O)O | 29.1% (inactive) | 
38 | O=[N+]([O-])C1(Br)COCOC1 |  | 49 µM (active)
39 | Cc1ccc(NC(=O)N(C)C)cc1NC(=O)N(C)C | 0.769% (inactive) | 
40 | CC(C)CC(O)CC(C)C | -11.3% (inactive) | 
